miR-122 inh = activators of miR-122 sensor in Huh7 cells. Huh7 psiCHECK-miR122 Renilla luciferase sensor, 48 h. activation, % at 12.5 µM. 340,000 tested, 0.14% active. AID 623901;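 active = mean activation of 30% or more, with every replicate also reaching 30%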;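 note: 0% = median of neutral control wells and 100% = median of positive control wells; higher luciferase signal means stronger suppression of miR-122 activity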
The depositor's hits bear a star. This is one part of a sample in which hits are shown more often than they occur.

SMILES	miR-122 inh
COc1ccc2[nH]c3c4c(ccc3c2c1)C(=O)C=CC4=O	42*
C[C@H](CO)N1C[C@H](C)[C@H](CN(C)Cc2cncnc2)Oc2ncc(C#Cc3ccccn3)cc2C1=O	-3
C[C@H](O)C#Cc1ccc2c(c1)O[C@H](CN(C)C(=O)c1ccncc1)[C@H](C)CN([C@@H](C)CO)S2(=O)=O	16
C[C@@H]1CN([C@@H](C)CO)C(=O)c2cc(-c3cccc(C#N)c3)cnc2O[C@@H]1CN(C)C(=O)C1CCCCC1	-1
CCOc1ccc(S(=O)(=O)N2CCC(C(N)=O)CC2)c2ccccc12	-90
C/C=C/c1ccc2c(c1)O[C@H](CN(C)Cc1ccccc1)[C@@H](C)CN([C@@H](C)CO)S2(=O)=O	-9
CC(C)CC#Cc1cnc2c(c1)C(=O)N([C@H](C)CO)C[C@H](C)[C@H](CN(C)S(=O)(=O)c1ccccc1)O2	10
C[C@@H]1CN([C@H](C)CO)C(=O)c2cc(C#Cc3ccc(F)cc3)cnc2O[C@@H]1CN(C)Cc1ccccn1	-2
Cc1noc(C)c1NC(=O)N(C)C[C@H]1Oc2ncc(C#CCC(C)C)cc2C(=O)N([C@H](C)CO)C[C@@H]1C	-1
C[C@@H]1CN([C@H](C)CO)C(=O)c2cc(-c3cccnc3)cnc2O[C@H]1CN(C)Cc1ccc(Oc2ccccc2)cc1	0
CCCNC(=O)N1C[C@@H]2[C@H](c3ccccc31)[C@@H](CO)N2Cc1cc(F)ccc1F	36*
CO[C@H]1CN(C)C(=O)c2cc(NC(C)=O)ccc2OC[C@@H](C)N(C(=O)CN(C)C)C[C@@H]1C	0
CO[C@H]1CN(C)C(=O)c2cc(NC(C)=O)ccc2OC[C@H](C)N(C(=O)c2ccccc2)C[C@H]1C	3
CC(=O)N1[C@@H](CO)[C@H](c2ccccc2)[C@@H]1CNC(=O)CN1CCOCC1	-108
COCC#Cc1ccc2c(c1)O[C@H](CN(C)C(C)=O)[C@H](C)CN([C@@H](C)CO)S2(=O)=O	1
COc1cccc(NC(=O)N(C)C[C@@H]2Oc3cc(-c4cccc(C(=O)N(C)C)c4)ccc3S(=O)(=O)N([C@@H](C)CO)C[C@H]2C)c1	-1
C[C@H](CO)N1C[C@H](C)[C@H](CN(C)CC2CCOCC2)Oc2ncc(C#Cc3ccccn3)cc2C1=O	5
CCCC#Cc1ccc2c(c1)O[C@H](CN(C)C(=O)CC)[C@H](C)CN([C@@H](C)CO)S2(=O)=O	-1
C[C@H](CO)N1C[C@H](C)[C@H](CN(C)Cc2ccccn2)Oc2cc(-c3cncnc3)ccc2S1(=O)=O	10
C[C@@H]1CN([C@H](C)CO)C(=O)c2cc(C#Cc3cccc(F)c3)cnc2O[C@H]1CN(C)C(=O)C1CC1	-4
COCC#Cc1cnc2c(c1)C(=O)N([C@@H](C)CO)C[C@@H](C)[C@H](CN(C)Cc1ccccc1)O2	-4
CCNC(=O)Nc1ccc2c(c1)C(=O)N(C)[C@H]1CC[C@H](CC(=O)NCCN3CCCC3)O[C@@H]1CO2	37*
CCC(=O)N(C)C[C@@H]1Oc2ncc(C#C[C@@H](C)O)cc2C(=O)N([C@@H](C)CO)C[C@@H]1C	0
COc1ccc(C#Cc2cnc3c(c2)C(=O)N([C@@H](C)CO)C[C@@H](C)[C@H](CN(C)CC2CCOCC2)O3)cc1	7
CN1C(=O)c2cc(NC(=O)C3CC3)ccc2OC[C@@H]2O[C@H](CC(=O)NCCN3CCCC3)CC[C@H]21	45*
SMILES	miR-122 inh
CC(C)CC#Cc1cnc2c(c1)C(=O)N([C@H](C)CO)C[C@@H](C)[C@H](CN(C)C(=O)Cc1ccccc1)O2	6
CCCN(C)C[C@H]1Oc2cc(C#CC(C)C)ccc2S(=O)(=O)N([C@H](C)CO)C[C@H]1C	-22
C/C=C/c1ccc2c(c1)O[C@H](CN(C)C(=O)c1ccc3c(c1)OCO3)[C@@H](C)CN([C@@H](C)CO)S2(=O)=O	-14
CC(C)C#Cc1ccc2c(c1)O[C@@H](CN(C)Cc1ccncc1)[C@H](C)CN([C@H](C)CO)S2(=O)=O	-3
CC(C)CC#Cc1cnc2c(c1)C(=O)N([C@H](C)CO)C[C@@H](C)[C@H](CN(C)Cc1ccc(F)cc1)O2	-5
CCCC(=O)OCCNc1cc(Sc2nccn2C)c2nonc2c1[N+](=O)[O-]	62*
CCN(Cc1ccccc1)C(=O)c1[nH]c2ccc(OC)cc2c1C	-125
CC(C)C(=O)Nc1ccc2c(c1)C(=O)N(C)[C@H]1CC[C@H](CC(=O)NCCc3ccccc3)O[C@H]1CO2	53*
COc1ccc(S(=O)(=O)Nc2cccc3c2O[C@@H](CN(C)Cc2ccc(C(F)(F)F)cc2)[C@H](C)CN([C@H](C)CO)C3=O)cc1	-102
C[C@@H]1CN([C@@H](C)CO)S(=O)(=O)c2ccc(C#Cc3ccccc3)cc2O[C@H]1CN(C)C(=O)Nc1ccc2c(c1)OCO2	-9
CO[C@@H]1CN(C)C(=O)c2cc(NC(=O)c3ccc(F)cc3)ccc2OC[C@@H](C)N(C)C[C@@H]1C	-1
C[C@H](CO)N1C[C@H](C)[C@H](CN(C)C(=O)c2cccnc2)Oc2ncc(-c3ccccc3)cc2C1=O	-8
CO[C@H]1CN(C)C(=O)c2cc(NC(=O)Nc3ccccc3)ccc2OC[C@H](C)NC[C@@H]1C	1
C[C@H]1CN([C@@H](C)CO)C(=O)c2cc(/C=C/c3ccccc3)cnc2O[C@H]1CN(C)C(=O)c1cccnc1	-22
CCCN(C)C[C@H]1Oc2cc(Br)ccc2S(=O)(=O)N([C@H](C)CO)C[C@H]1C	-1
CNC[C@H]1Oc2cc(C#C[C@H](C)O)ccc2S(=O)(=O)N([C@H](C)CO)C[C@@H]1C	-1
C=CCc1c(OC)ccc2ccc(=O)oc12	32*
C[C@H]1CN([C@@H](C)CO)S(=O)(=O)c2ccc(C#Cc3ccccc3F)cc2O[C@H]1CN(C)C(=O)Cc1ccccc1	-1
Cc1ccc(-c2ccc3c(c2)O[C@@H](CN(C)Cc2cccc(C(=O)O)c2)[C@H](C)CN([C@H](C)CO)S3(=O)=O)cc1	-7
COc1cccc(NC(=O)N(C)C[C@H]2Oc3cc(-c4cccc(C(=O)N(C)C)c4)ccc3S(=O)(=O)N([C@H](C)CO)C[C@H]2C)c1	-5
CC(C)CC#Cc1ccc2c(c1)O[C@H](CN(C)C(=O)c1cnccn1)[C@H](C)CN([C@H](C)CO)S2(=O)=O	39*
CCOC(=O)Nc1cc2c(c(N)n1)N=C(c1ccccc1)CN2	-119
C[C@H]1CN([C@@H](C)CO)C(=O)c2cc(C#CC(C)(C)O)cnc2O[C@@H]1CN(C)C(=O)C1CC1	-2
CC(C)NC(=O)N(C)C[C@@H]1Oc2cc(C3=CCCCC3)ccc2S(=O)(=O)N([C@@H](C)CO)C[C@@H]1C	1
C[C@@H]1CN([C@@H](C)CO)C(=O)c2cc(C#CCC3CCCC3)cnc2O[C@H]1CN(C)C(=O)CC1CC1	0
SMILES	miR-122 inh
COCC#Cc1cnc2c(c1)C(=O)N([C@H](C)CO)C[C@H](C)[C@@H](CN(C)C(=O)Cc1ccccc1)O2	-6
CCC(=O)Nc1ccc2c(c1)OC[C@@H](C)N(C(=O)c1ccccc1F)C[C@H](C)[C@H](OC)CN(C)C2=O	-1
CC(C)C#Cc1cnc2c(c1)C(=O)N([C@@H](C)CO)C[C@H](C)[C@H](CN(C)C(=O)c1ccccc1)O2	0
C/C=C/c1ccc([C@H]2[C@@H](CO)N(c3nc(CC)cs3)[C@H]2CNC(C)C)cc1	-92
C[C@@H](O)C#Cc1ccc2c(c1)O[C@@H](CN(C)C(=O)Cc1ccccn1)[C@@H](C)CN([C@@H](C)CO)S2(=O)=O	3
C[C@H](O)C#Cc1cnc2c(c1)C(=O)N([C@@H](C)CO)C[C@H](C)[C@H](CN(C)C(=O)CN(C)C)O2	-4

Compound activity as filed in PubChem BioAssay.
